Results on 22 molecules are retold here after PubChem BioAssay (Tox21).

“And” between values parts separate entries of the source, which are not always exact repeats. Equal entries are not always repeated. Records with an inconclusive call do not appear. Unmarked numbers belong to inactive results. The source made the active and inactive calls. Calls come from the whole dose curve; as a rule, active = well fitted curve in the direction sought with a large enough effect in the repeat runs; inconclusive = weak or mixed curves; inactive = no such curve, though single readings can be large; an effect the other way counts as inactive or inconclusive.

Test [1] can be described thus: A CellTox Green Cytotoxicity Assay to monitor cytotoxicity in HEK293 cells - 40 hour (AID 1224871). Note: nearly all actives have a fitted effect of over 45% in size. Note: potency is the fitted concentration of half-maximal effect. Summed up: (§1)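 Cells (HEK293, 600/well) and dye reagent are dispensed together. After 5 h at 37 C, 23 nL compound is pinned in. Plates stay at 37 C for 40 h with fluorescence read at 0h, 8h, 16h, 24h, 32h and 40h.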
The nature of test [2]: qHTS RealTime-Glo MT Cell Viability Assay in HepG2 cells - 8 hour (AID 1224873). Note: nearly all actives have a fitted effect of over 55% in size. Summed up: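 Real-time viability: cells seeded at 600 per well together with NanoLuc and cell-permeant prosubstrate, compounds added after 5 h incubation. Luminescence tracked at 0, 8, 16, 24, 32 and 40 h of exposure.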
A short description of test [3]: qHTS RealTime-Glo MT Cell Viability Assay in HEK293 cells - 40 hour (AID 1224874). Note: nearly all actives have a fitted effect of over 50% in size. Note: potency is the fitted concentration of half-maximal effect. Particulars: RealTime-Glo luminescence; max response: active compounds read low. Put shortly: (§2)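 Real-time viability in HEK293: signal arises when living cells convert a prosubstrate for NanoLuc in the medium, so luminescence tracks viable cell number. Compound (23 nL, DMSO) added 5 h post-seeding; kinetic reads at 0–40 h, 37 C.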
A general note: qHTS replaces the single test concentration by a dilution series.

Test [4] can be described thus: A CellTox Green Cytotoxicity Assay to monitor cytotoxicity in HEK293 cells - 24 hour (AID 1224875). For activity change: series mostly up to about 77 µM. Note: nearly all actives have a fitted effect of over 45% in size. Note: potency is the fitted concentration of half-maximal effect. Put shortly: as §1
A short description of test [5]: A CellTox Green Cytotoxicity Assay to monitor cytotoxicity in HepG2 cells - 16 hour (AID 1224876). Note: nearly all actives have a fitted effect of over 45% in size. Note: potency is the fitted concentration of half-maximal effect. Summed up: (§3)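 Cells and non-lytic dye reagent are dispensed together (600 HepG2 cells/well) and incubated 5 h before DMSO compound transfer. Kinetic fluorescence is then recorded in the same wells during 40 h at 37 C.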
The nature of test [6]: qHTS RealTime-Glo MT Cell Viability Assay in HepG2 cells - 32 hour (AID 1224877). Note: nearly all actives have a fitted effect of over 55% in size. Note: potency is the fitted concentration of half-maximal effect. Put shortly: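 HepG2 cells (600/well) were dispensed with RealTime-Glo reagents, incubated 5 h at 37 °C, then treated with compounds in DMSO for up to 40 h. Nonlytic NanoLuc luminescence reflecting viable cells was read at each stated time point.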
Test [7] can be described thus: A CellTox Green Cytotoxicity Assay to monitor cytotoxicity in HepG2 cells - 24 hour (AID 1224878). Note: nearly all actives have a fitted effect of over 45% in size. Note: potency is the fitted concentration of half-maximal effect. Put shortly:
as §3

Test [8] is described as follows: qHTS RealTime-Glo MT Cell Viability Assay in HEK293 cells - 16 hour (AID 1224872). For activity change, negative = cytotoxicity: top concentration of the series differs between compounds. Note: nearly all actives have a fitted effect of over 50% in size. Note: potency is the fitted concentration of half-maximal effect. Put shortly:
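HEK293 cells seeded with NanoLuc/prosubstrate reagent, rested 5 h at 37 C, then dosed and kept at 37 C up to 40 h. Nonlytic real-time luminescence from viable cells read at 0, 8, 16, 24, 32 and 40 h.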

Test [9] can be described thus: A CellTox Green Cytotoxicity Assay to monitor cytotoxicity in HepG2 cells - 40 hour (AID 1224879). Note: nearly all actives have a fitted effect of over 40% in size. Note: potency is the fitted concentration of half-maximal effect. Summed up: as §3
A short description of test [10]: qHTS RealTime-Glo MT Cell Viability Assay in HEK293 cells - 0 hour (AID 1224880). For activity change, negative = cytotoxicity: top concentration of the series differs between compounds. Note: nearly all actives have a fitted effect of over 45% in size. Note: potency is the fitted concentration of half-maximal effect. Summed up: as §2
% is set by controls: 0 for no effect and ±100 for the full control effect.

`CC(=O)CC(c1ccc([N+](=O)[O-])cc1)c1c(O)c2ccccc2oc1=O` (centres undefined): the Potency entry in test [1], in test [2], in test [4], in [5], in [6] and in [7] was “inactive” in each case. Besides, in test [3], the max response was -4.65%.

For `COC(=O)c1cc(Cl)ccc1NS(=O)(=O)C(F)(F)F`, the Potency entry in test [1], in test [8], in [4], in [5], in test [6] and in test [7] was “inactive” throughout. The Potency result in [9] and in test [10] was “inactive” each time. In addition, in [3], the max response is 2.62%.

On to `C/C=C(\C)C(=O)OCCC(C)CCC=C(C)C` (centres undefined), for which the Potency result in test [1], in test [8], in [4], in test [5], in test [6] and in test [7] was “inactive” throughout. Moreover, the Potency result in test [9] and in test [10] was “inactive” in each case. Besides, in test [3], the max response was 5.27%.

As for `Oc1cc(O)c(Cl)cc1Cl`, the Potency result in test [1], in [8], in test [4], in test [5], in [6] and in test [9] was “inactive” throughout. Also, the Potency result in test [10] was “inactive”. In test [3], the max response was 17.2%.

Take `CCCCCCCCCCCCCCC[C@H](O)[C@@H](N)CO`: the Potency in [1] is 23.9 µM (active); in test [8], 21.3 µM (active); in test [3], 26.8 µM (active); in test [4], 21.3 µM (active); in [5], 23.9 µM (active); in test [6], 26.8 µM (active). The Potency in test [7] and in test [9] was 26.8 µM (active) throughout.

As to `C[C@]12CCC(=O)C=C1C=C[C@@H]1[C@@H]2CC[C@@]2(C)[C@H]1CC[C@@]21CCC(=O)O1`, the Potency result in [1], in test [8], in test [4], in [5], in [6] and in test [7] was “inactive” in each case. Also, the Potency entry in test [9] and in test [10] was “inactive” each time. Besides, in test [3], the max response is -25.7%.

Take `[O]=[Bi]`: the cytotoxicity increase is -5.17% [at 6.97 µM] in test [1], -7.67% [at 6.97 µM] in test [5] and -12.6% [at 6.97 µM] in test [9]. Moreover, the viability change, negative = cytotoxic in [2] was 0.919% [at 6.97 µM]. In test [3], the max response is 3.42%. Moreover, the activity change in test [4] is -2.05% [at 6.97 µM, active compounds read high]. Also, the activity change, negative = cytotoxic in test [6] was 5.58% [at 6.97 µM]. Moreover, the cytotoxicity in test [7] was -9.9% [at 6.97 µM]. In [10], the activity change, negative = cytotoxicity was 1.4% [at 6.97 µM].

On to `OCC1CC=CCC1` (centres undefined), for which the Potency entry in test [1], in test [8], in test [4], in test [5], in test [6] and in [7] was “inactive” in each case. Besides, the Potency result in test [9] and in test [10] was “inactive” each time. Further, in [3], the max response was -1.94%.

Consider `CC(=O)OCC(=O)[C@@]12OC(C)(C)O[C@@H]1C[C@H]1[C@@H]3C[C@H](F)C4=CC(=O)C=C[C@]4(C)[C@@]3(F)[C@@H](O)C[C@@]12C`, for which, in [1], the Potency is 26.8 µM (active). Besides, the Potency result in [8], in test [5], in [6], in [7] and in [9] was “inactive” each time.

Take `CCC(=O)OC/C=C/c1ccccc1`: the Potency result in test [1], in test [8], in [4], in test [5], in test [6] and in [7] was “inactive” each time. The Potency entry in test [9] and in [10] was “inactive” each time. In test [3], the max response was 1.64% and -7.61%.

Regarding `CCCC(=O)O[C@]1(C(=O)COC(=O)CC)CC[C@H]2[C@@H]3CCC4=CC(=O)CC[C@]4(C)[C@H]3[C@@H](O)C[C@@]21C`, the figures for the cytotoxicity increase in test [1], in test [5] and in test [9] were -16.6% [at 15.8 µM], -6.66% [at 15.8 µM] and -7.71% [at 15.8 µM], respectively. For the same molecule, in test [8], the activity change, negative = cytotoxicity is 5.42% [at 15.8 µM]. For the same molecule, the max response in test [3] was 4.99%. Also, in test [4], the activity change is -15.7% [at 15.8 µM, active compounds read high]. Further, the activity change, negative = cytotoxic in test [6] was 2.32% [at 15.8 µM]. Further, the cytotoxicity in [7] was -8.51% [at 15.8 µM].

As for `CO[Si](C)(OC)OC`, the Potency entry in test [1], in [8], in test [4], in test [5], in [6] and in test [7] was “inactive” in each case. Further, the Potency result in test [10] is “inactive”. In addition, the max response in test [3] is 2.67%.

In the case of `C=CC(C)(O)CCCC(C)CCCC(C)CCCC(C)C` (centres undefined), the Potency entry in test [1], in [2], in test [4], in test [5], in test [6] and in test [7] was “inactive” in each case. Moreover, the Potency entry in [9] and in test [10] was “inactive” in each case. The max response in test [3] is 6.13%.

In the case of `CC(=O)Oc1ccc(C(=C2CCCCC2)c2ccc(OC(C)=O)cc2)cc1`, the Potency entry in [1], in test [8], in test [4], in test [5], in [6] and in test [7] was “inactive” in each case. Further, the Potency entry in test [9] and in [10] was “inactive” in each case. Further, the max response in test [3] was 4.82%.

Consider `CC(C)(C)CC(C)(C)c1ccc(OCCO)cc1`, for which the Potency in test [1] was 48.7 µM (active); in test [8] it was 6.88 µM (active); in test [3], 4.87 µM (active). Moreover, the Potency result in test [5], in test [6], in test [7], in [9] and in test [10] was “inactive” in each case.

Consider `Cc1ccc(/C=N/n2c(-c3ccccc3)csc2=S)cc1`, for which the Potency entry in test [1], in test [8], in [5], in test [6], in test [7] and in test [9] was “inactive” in each case. In [10], the Potency entry was “inactive”. Also, in [3], the max response is -0.419%.

`O=C(CCCCCCC(=O)Nc1ccccc1)NO`: the Potency entry in test [1], in test [4], in test [5], in test [7] and in [10] was “inactive” throughout. Besides, the values for the Potency in [8], in [3] and in test [9] were 2.68 µM (active), 2.39 µM (active) and 2.68 µM (active), respectively.

With `CCC1(C)CC(=O)NC1=O` (centres undefined), the Potency entry in [1], in test [4], in test [5], in test [6], in [7] and in [9] was “inactive” in each case. For the same molecule, the max response in test [3] was 1.67%.

As to `CC(=O)[C@H]1CC[C@H]2[C@@H]3C[C@H](C)C4=CC(=O)CC[C@]4(C)[C@H]3[C@@H](O)C[C@]12C`, the Potency result in [1], in test [2], in test [4], in test [5], in [6] and in [7] was “inactive” each time. The Potency entry in [9] is “inactive”. The Potency in test [10] is 1.69 µM (active).

With `O=C(Nc1ccccc1)Nc1ccccc1`, the Potency result in test [1], in [2], in test [4], in test [5], in test [6] and in [7] was “inactive” each time. Further, the Potency entry in [9] is “inactive”.

Consider `CCCCC(CC)C(=O)OCCOCCOCCOCCOC(=O)C(CC)CCCC` (centres undefined), for which the Potency entry in test [1], in test [2], in [4], in [5], in [6] and in test [9] was “inactive” in each case. Further, the Potency entry in [10] was “inactive”.

Consider `CCn1nc(C)c2c1C(=O)NCC(c1ccc(O)cc1)=N2`, for which the Potency entry in test [1], in test [2], in test [4], in test [5], in test [6] and in test [7] was “inactive” each time. Besides, the Potency result in [9] and in test [10] was “inactive” each time. Moreover, the max response in [3] is 0.626%.
